DAX1 inh-1: inhibitors of DAX1 repression of SF-1 activated StAR promoter; 1.1% of 370,000 active; inhibition, % at 6.8 µM; AID 652010; HEK293T StAR-luciferase reporter, SF-1/DAX-1 repression relief;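 active means inhibition above the mean over all tested compounds plus 3 SD, cut at about 3.6% in these data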;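 further: 0% = DAX-1 cells with DMSO and 100% = cells lacking DAX-1 with DMSO; higher inhibition means more luminescence from relief of DAX-1 repression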
ssDAF12 agonist: activators of S. stercoralis DAF-12 nuclear receptor | HEK293 ssDAF-12/GRIP1 lit1-tk-luc reporter, luminescence; % of 3 µM dafachronic acid response | activation, % at 6.8 µM | 1% of 370,000 active | AID 652126;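 active means activation above the mean over all tested compounds plus 3 SD, cut at about 0.9% in these data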;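 further: 0% = DMSO-only wells and 100% = 3 µM delta7-dafachronic acid wells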
SMARCA2 activ: increases SMARCA2 function in MMTV reporter cells. MG213 cells, MMTV-luciferase reporter, dexamethasone, overnight. activation, % at 9.1 µM. 1% of 370,000 active. AID 652017; in the data active means activation above about 7.8%;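 further: 0% = vehicle wells and 100% = reference activator wells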
DAX1 inh-2: inhibitors of human orphan nuclear receptor DAX1 (NR0B1); 0.99% of 340,000 active; HEK293 Gal4-DAX1 luciferase reporter, luminescence; P51843; inhibition, % at 6.75 µM; AID 504766;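 active means inhibition above the mean over all tested compounds plus 3 SD, cut at about 4.2% in these data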;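 further: 0% = DAX1-transfected cells with DMSO and 100% = empty-vector control cells with DMSO; inhibition shows as a rise in luminescence from relieved DAX1 repression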
Target sequence (P51843 207-470 limits assumed): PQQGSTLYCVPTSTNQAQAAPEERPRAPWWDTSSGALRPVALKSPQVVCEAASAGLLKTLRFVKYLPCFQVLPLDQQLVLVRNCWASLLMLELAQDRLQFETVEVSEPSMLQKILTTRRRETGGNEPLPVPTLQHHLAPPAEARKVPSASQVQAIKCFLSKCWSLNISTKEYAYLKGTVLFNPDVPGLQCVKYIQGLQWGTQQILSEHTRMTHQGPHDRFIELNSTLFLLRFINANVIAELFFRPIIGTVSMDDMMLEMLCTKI
hgDAF-12 ag: hgDAF-12 agonism, primary luciferase screen; 1.8% of 370,000 active; activation, % at 6.8 µM; AID 687014; HEK293 GAL4-hgDAF12 UAS-luciferase reporter, agonist luminescence; normalized to butyrate control;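 active means activation above a cutoff set at the mean of all screened compounds plus 3 SD, cut at about 10% in these data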;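 further: 0% = DMSO wells and 100% = sodium butyrate wells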
hcDAF-12 act: activators of H. contortus DAF-12 nuclear receptor; AID 652067; 1.4% of 370,000 active; activation, % at 6.8 µM; HEK293 hcDAF-12 lit1-tk-luc reporter, luminescence; 0% DMSO, 100% Δ7-dafachronic acid;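 active means activation above the mean of all tested compounds plus 3 SD, cut at about 5.5% in these data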;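 further: 100% = response to 3 µM Δ7-dafachronic acid high control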
* hit, by the source's call. A selection: hits, their analogues and other compounds. The true share with any hit is near 4.8%.

`O=C(N/N=C/C=C\c1ccccc1[N+](=O)[O-])c1ccccn1` gave DAX1 inh-1 -0.7, ssDAF12 agonist -0.6, SMARCA2 activ 2.3, DAX1 inh-2 1.7, hgDAF-12 ag 10.7* and hcDAF-12 act 1.2.
COc1ccc(Cl)cc1NC(=O)COC(=O)Cc1cc(OC)c(OC)c(OC)c1 was read as DAX1 inh-1 -1.0, ssDAF12 agonist 2.8*, SMARCA2 activ -2.0, DAX1 inh-2 -0.7, hgDAF-12 ag -0.1 and hcDAF-12 act -0.3.
`COc1cccc(NC(=O)C(C)OC(=O)c2n[nH]c3ccccc23)c1` (stereo unspecified) gave DAX1 inh-1 -0.8, ssDAF12 agonist 0.3, SMARCA2 activ -1.1, DAX1 inh-2 0.2, hgDAF-12 ag 11.1* and hcDAF-12 act 1.1.
Cc1cc(O)c(C(=O)c2ccccc2C(=O)O)cc1C was read as DAX1 inh-1 -0.3, ssDAF12 agonist -0.9, SMARCA2 activ 0.6, DAX1 inh-2 1.5, hgDAF-12 ag -0.4 and hcDAF-12 act 6.4*.
For O=C(COC(=O)Cc1ccccc1F)Nc1ccc(SC(F)F)cc1 the results were DAX1 inh-1 -0.1, ssDAF12 agonist -1.1, SMARCA2 activ 5.6, DAX1 inh-2 -0.2, hgDAF-12 ag 3.5 and hcDAF-12 act 0.1.
For Cc1cc(=O)[nH]c(SCC(=O)NCCC2=CCCCC2)n1 the results were DAX1 inh-1 -0.2, ssDAF12 agonist -1.0, SMARCA2 activ -2.2, DAX1 inh-2 4.9*, hgDAF-12 ag -2.0 and hcDAF-12 act -1.4.
Screening O=C(NN=C1CCN(Cc2ccccc2)CC1)c1ccccc1 returned DAX1 inh-1 0.6, ssDAF12 agonist -0.2, SMARCA2 activ 4.8, DAX1 inh-2 2.0, hgDAF-12 ag 11.3* and hcDAF-12 act 1.9.
For COc1ccnc(CS(=O)c2nc3cc(C(O)(F)F)ccc3[nH]2)c1OC (stereo unspecified) the results were DAX1 inh-1 -0.1, ssDAF12 agonist 0.1, SMARCA2 activ 0.1, DAX1 inh-2 -0.1, hgDAF-12 ag 2.8 and hcDAF-12 act 6.1*.
Screening C(=C\c1ccccc1)/CNCC1CCCO1 (stereo unspecified) returned DAX1 inh-1 -0.3, ssDAF12 agonist 1.6*, SMARCA2 activ -2.5, DAX1 inh-2 0.5, hgDAF-12 ag 7.0 and hcDAF-12 act 2.7.
Screening O=C1Nc2ccccc2SC1=Cc1ccccc1 returned DAX1 inh-1 0.8, ssDAF12 agonist -0.5, SMARCA2 activ 4.4, DAX1 inh-2 1.8, hgDAF-12 ag 2.0 and hcDAF-12 act 5.2.
C[C@@H]1CN([C@@H](C)CO)C(=O)CCCn2cc(nn2)CO[C@H]1CN(C)C(=O)NC1CCCCC1 was read as DAX1 inh-1 0.9, ssDAF12 agonist -1.2, SMARCA2 activ -2.5, hgDAF-12 ag 5.9 and hcDAF-12 act 0.2.
Screening CC1CCCCN1S(=O)(=O)c1coc(C(N)=O)c1 (stereo unspecified) returned DAX1 inh-1 0.0, ssDAF12 agonist -1.2, SMARCA2 activ -2.1, DAX1 inh-2 1.7, hgDAF-12 ag 0.4 and hcDAF-12 act -0.6.
`O=C(NC1CCCCC1)c1cc(C(=O)c2ccccc2Br)c[nH]1` gave DAX1 inh-1 0.1, ssDAF12 agonist -1.6, SMARCA2 activ -1.4, DAX1 inh-2 6.4*, hgDAF-12 ag -2.0 and hcDAF-12 act -2.1.
`CCC(CC)C(=O)Nc1cccc(/C(C)=N\NC(=O)c2ccc(C)s2)c1` gave DAX1 inh-1 0.3, ssDAF12 agonist -0.9, SMARCA2 activ -0.3, DAX1 inh-2 0.6, hgDAF-12 ag 2.4 and hcDAF-12 act 0.2.
CCCN1CCCCC(NC(C)=O)C1=O (stereo unspecified) was read as DAX1 inh-1 -0.6, ssDAF12 agonist -1.4, SMARCA2 activ -0.8, hgDAF-12 ag 3.4 and hcDAF-12 act 0.1.
O=C(OC12CCCN(C1)/C(=C/c1cccc(Cl)c1)C2)c1ccccc1 (stereo unspecified) was read as DAX1 inh-1 -0.4, ssDAF12 agonist -1.3, SMARCA2 activ -3.5, hgDAF-12 ag 1.6 and hcDAF-12 act 0.2.
O=C1/C(=C\c2ccccc2)CCc2c1[nH]c1ccccc21 was read as DAX1 inh-1 -0.9, ssDAF12 agonist 0.4, SMARCA2 activ 2.2, DAX1 inh-2 -1.4, hgDAF-12 ag 13.1* and hcDAF-12 act 5.6.
`COc1ccc(S[C@]2(C(=O)N(C)C)CC(=O)N(c3ccccc3)[C@@H]2c2ccc(OC)cc2)cc1` gave DAX1 inh-1 -0.8, ssDAF12 agonist -0.1, SMARCA2 activ -3.2, hgDAF-12 ag 11.8* and hcDAF-12 act 2.1.
Screening CC/C(=N/NC(=O)c1ccccc1)c1ccc(OCCN2CCOCC2)cc1 returned DAX1 inh-1 1.8, ssDAF12 agonist 1.6*, SMARCA2 activ 2.6, DAX1 inh-2 1.3, hgDAF-12 ag 10.0 and hcDAF-12 act 1.6.
`O=C(NC1CCN(Cc2ccc(F)cc2)CC1)c1ccccc1` gave DAX1 inh-1 0.1, ssDAF12 agonist -1.4, SMARCA2 activ -2.2, DAX1 inh-2 1.9, hgDAF-12 ag -0.8 and hcDAF-12 act -1.6.
Screening O=C(COc1ccc(C2SCCS2)cc1)NNC(=O)C(Cl)Cl returned DAX1 inh-1 0.2, ssDAF12 agonist 0.1, SMARCA2 activ -4.0, DAX1 inh-2 5.9*, hgDAF-12 ag 1.2 and hcDAF-12 act 0.1.
For O=C(CN1C(=O)NC2(CCCC2)C1=O)Nc1ccc(OC(F)(F)F)cc1 the results were DAX1 inh-1 -0.1, ssDAF12 agonist -0.9, SMARCA2 activ -2.1, DAX1 inh-2 9.7*, hgDAF-12 ag -1.1 and hcDAF-12 act -1.7.
For CCOc1cc(S(=O)(=O)n2cnc(C)c2)ccc1Cl the results were DAX1 inh-1 -0.5, ssDAF12 agonist -1.0, SMARCA2 activ 1.1, DAX1 inh-2 4.5*, hgDAF-12 ag -2.0 and hcDAF-12 act -0.1.
For COC(=O)C1CN(Cc2cn(CCOC(C)=O)nn2)CCS(=O)(=O)N1Cc1ccc(OC)cc1 (stereo unspecified) the results were DAX1 inh-1 0.0, ssDAF12 agonist -1.5, SMARCA2 activ 1.6, hgDAF-12 ag -2.0 and hcDAF-12 act -0.8.
`Clc1ccc(-c2nc(Cc3ccccc3Cl)no2)cc1` gave DAX1 inh-1 0.1, ssDAF12 agonist -0.7, SMARCA2 activ 1.4, DAX1 inh-2 1.1, hgDAF-12 ag 3.5 and hcDAF-12 act -0.8.
Screening Cc1cc2c(nc1C)CCCN2S(=O)(=O)c1ccccc1 returned DAX1 inh-1 1.9, ssDAF12 agonist -0.9, SMARCA2 activ -9.4, hgDAF-12 ag -0.6 and hcDAF-12 act -0.6.
`COc1ccc(C2CC(C)(c3ccc(OC)cc3)Nc3ccccc3N2)cc1` (stereo unspecified) gave DAX1 inh-1 1.6, ssDAF12 agonist -0.5, SMARCA2 activ 2.7, DAX1 inh-2 1.4, hgDAF-12 ag 12.0* and hcDAF-12 act 5.7*.
COc1ccc2c(c1)CNC2CS(=O)(=O)NCc1ccc(F)cc1 (stereo unspecified) was read as DAX1 inh-1 -0.9, ssDAF12 agonist 0.4, SMARCA2 activ -3.0, hgDAF-12 ag 2.0 and hcDAF-12 act 1.8.

Screens as filed in PubChem BioAssay.
